# Data reported in PubChem BioAssay AID1739 (National Center for Advancing Translational Sciences (NCATS), 2009).
# Records with an inconclusive call do not appear. A call without a number means that no potency is given here. Calls of active or inactive are those of the source. Calls come from the whole dose curve; as a rule, active = well fitted inhibition curve with a large enough effect; inconclusive = small, poorly fitted or top-dose-only effect; inactive = flat fitted curve, though single readings scatter.
# Test: Counterscreen Assay for Enhancers of SMN2 Splice Variant Expression: Modulation of SMN1 Expression
# Settings: HEK293 SMN1-luciferase reporter, luminescence, 30-36 h; series mostly up to 22.8 µM
# From the text: NIH Chemical Genomics Center [NCGC] NIH Molecular Libraries Probe Production centers Network [MLPCN] MLPCN Grant: R03 MH084179-01 Assay Submitter (PI): Elliot Androphy NCGC Assay Overview: Spinal muscular atrophy (SMA) is caused by insufficient levels of the survival motor neuron protein SMN. The SMN locus on chromosome 5q13 contains two inverted copies of SMN called SMN1 and SMN2 which are 99% identical at the amino acid level. SMN1 is a fully functional protein and SMN2 skips exon 7 90% of the time. Skipping of exon 7 produces non-functional protein product. 10% of the SMN2 protein includes exon 7 and is fully functional. In the SMA disease state, mutations in the SMN1 locus are the cause of the disease state. Because only 10% of SMN2 is of the fully functional form, it is not sufficient to overcome the deficiency produced by the loss of the SMN1 product. A therapy that either increase the amount of SMN2 product made or to increase the inclusion of exon 7 has been proposed for the treatment of SMA. We have designed an assay to identify small molecules that can increase the amount of functional SMN2 product by appending a luciferase reporter gene after the native SMN2 gene, such that inclusion of exon 7 in the expressed product places the luciferase sequence in frame, thus generating functional luciferase enzyme. […]
row,Compound,Potency
1,CCc1ccc2nc(N3CCC(C(=O)N4CCC5(CC4)OCCO5)CC3)sc2c1,inactive
2,CC[C@]1(O)CC(O[C@@H]2CC(N(C)C)C(O)C(C)O2)c2c(cc3c(c2O)C(=O)c2c(O)cccc2C3=O)C1C(=O)OC (some centres not stated),1.12 µM (active)
